In the antibiotic and cytotoxicity screens of Wong et al. (2023) one finds cytotoxicity call data, which are given here for 42 compounds.

The structures appear in SMILES notation. Screen size: about 39,000 compounds; about 1,500 (3.8%) were called active. The sample as a whole holds a higher share of actives than the screen did.

The assay concerns HSkMC (human skeletal muscle cells). Nature of the assay: cytotoxicity call (relative viability < 0.9). The note with it: 10 µM.
For `COc1ccc(NC(=O)Nc2ccc3c(c2)C(=O)N([C@H](C)CO)C[C@H](C)[C@@H](CN(C)C(=O)NC2CCCCC2)OCCCC[C@@H](C)O3)cc1`, the cytotoxicity call was “inactive”. `COc1ccc([Si](C)(C)[C@@H]2[C@@H](CCn3cc([C@H](O)c4ccccc4)nn3)O[C@]3(C(=O)N(Cc4cccc(N5CCOC5=O)c4)c4ccccc43)[C@H]2C)cc1`: the cytotoxicity call was “inactive”. Regarding `C[C@H]1CN([C@@H](C)CO)C(=O)c2cccc(NC(=O)CCCCCC(=O)Nc3ccccc3N)c2O[C@@H]1CN(C)Cc1ccc(-c2ccccc2)cc1`, the cytotoxicity call was “active”. For `C=CC(=O)NCCCCNC(=O)C=C` the value was “inactive”; for `C[C@H](O)C#Cc1cnc2c(c1)C(=O)N([C@@H](C)CO)C[C@H](C)[C@H](CN(C)C(=O)CN1CCOCC1)O2`, “inactive”. For `C[C@H]1CN([C@@H](C)CO)C(=O)c2cccc(NC(=O)Nc3ccccc3)c2O[C@@H]1CN(C)Cc1ccc(-c2ccccc2)cc1`, the cytotoxicity call was “inactive”. With `Cn1nc(Cn2ccnc2)c2c1CN(CCO)C2`, the cytotoxicity call was “inactive”.

As to `COC1C(OC(N)=O)C(O)C(Oc2ccc3c([O-])c(NC(=O)c4ccc(O)c(CC=C(C)C)c4)c(=O)oc3c2C)OC1(C)C.[Na+]` (configuration not stated), the cytotoxicity call is “inactive”.

With `C[C@H]1CN([C@@H](C)CO)C(=O)c2c(c3ccccc3n2C)-c2ccccc2CO[C@@H]1CN(C)C(=O)NC1CCCCC1`, the cytotoxicity call is “inactive”.

`O=C(C[C@H]1C=C[C@H](NC(=O)Nc2ccc3c(c2)OCO3)[C@@H](CO)O1)NCCCN1CCOCC1`: the cytotoxicity call is “inactive”.

`COc1ccc([Si](C)(C)[C@H]2[C@H](CC(=O)N(CCO)Cc3ccccc3)O[C@@]3(C(=O)N(C)c4c(Br)cc(C)cc43)[C@@H]2C)cc1`: the cytotoxicity call is “inactive”. For `C[C@@H]1CN([C@@H](C)CO)C(=O)c2cccc(NC(=O)Nc3ccc(C(F)(F)F)cc3)c2O[C@H]1CN(C)C(=O)NC1CCCCC1` the value was “active”; for `Cc1ccc(S(=O)(=O)N(C)C[C@@H]2OCCCC[C@@H](C)Oc3ccc(NC(=O)Nc4cccc5ccccc45)cc3C(=O)N([C@H](C)CO)C[C@@H]2C)cc1`, “inactive”. Regarding `Cc1noc(C)c1NC(=O)N(C)C[C@H]1Oc2ccc(NC(=O)Nc3cccc4ccccc34)cc2C(=O)N([C@@H](C)CO)C[C@H]1C`, the cytotoxicity call is “inactive”. For `C[C@@H]1CN([C@H](C)CO)C(=O)c2cc(NC(=O)Nc3ccc4c(c3)OCO4)ccc2O[C@H]1CN(C)Cc1ccc(C(F)(F)F)cc1` the value was “inactive”; for `C[C@H](CO)N1C[C@H](C)[C@@H](CN(C)C(=O)Nc2ccc(C(F)(F)F)cc2)OCc2cn(nn2)CCCC1=O`, “inactive”; for `COc1cccc(-c2ccc3c(c2)O[C@@H](CN(C)C(=O)C2CCOCC2)[C@@H](C)CN([C@@H](C)CO)S3(=O)=O)c1`, “inactive”. The entry for `CC(C)=CCC1=C(O)C(=O)c2ccccc2C1=O` is “inactive”; for `Clc1ccc(COC(Cn2ccnc2)c2ccc(Cl)cc2Cl)c(Cl)c1.O=[N+]([O-])O` (configuration not stated) it is “inactive”; for `C[C@@H]1CN([C@@H](C)CO)C(=O)c2cc(NC(=O)NC3CCCCC3)ccc2O[C@H]1CN(C)C(=O)Nc1cccc2ccccc12` it is “inactive”. The entry for `COc1ccc(NC(=O)Nc2cccc3c2O[C@@H](CN(C)Cc2ccc(Oc4ccccc4)cc2)[C@H](C)CN([C@@H](C)CO)C3=O)cc1` is “inactive”; for `CC(C)(C)[S@@](=O)N1Cc2cc(C(=O)NCCc3ccncc3)nc(-c3cccc(-c4ccccc4)c3)c2[C@H]1CCO` it is “active”. Regarding `C[C@H]1CN([C@@H](C)CO)C(=O)c2cc(NC(=O)Nc3ccc(C(F)(F)F)cc3)ccc2O[C@@H]1CN(C)Cc1ccc(C(F)(F)F)cc1`, the cytotoxicity call was “active”. The entry for `O=C1CSC(=S)N1` is “inactive”; for `C[C@@H]1CCCCO[C@@H](CN(C)C(=O)Cc2ccccc2)[C@@H](C)CN([C@H](C)CO)C(=O)c2cc(NC(=O)Cc3ccccc3)ccc2O1` it is “inactive”. Consider `Nc1cccn2ncnc12`, for which the cytotoxicity call is “inactive”. For `O=C(C[C@@H]1CC[C@@H]2[C@H](COC[C@H](O)CN2C(=O)Nc2ccc(F)cc2)O1)NCCCN1CCOCC1` the value was “inactive”; for `COc1ccc(CNC(=O)C[C@H]2C[C@H]3c4cc(NC(=O)NC5CCCC5)ccc4O[C@H]3[C@@H](CO)O2)cc1`, “inactive”; for `O=C1N(Cc2ccccc2)Cc2ccccc2[C@H]2OC(c3ccc(OCCCO)cc3)=N[C@@]12Cc1ccccc1`, “inactive”. Regarding `C[C@@H]1COCC(=O)N1`, the cytotoxicity call was “inactive”. The entry for `CC(=O)OCC(=O)C1(O)CCC2C3CCC4=CC(=O)C=CC4(C)C3(F)C(O)CC21C` (configuration not stated) is “inactive”; for `C/C=C(/C)C(=O)O[C@H]1[C@@H](OC(C)=O)[C@@]2(CO)[C@@H](O)C[C@@]3(C)C(=CC[C@H]4[C@@]5(C)CC[C@@H](O[C@H]6O[C@H](C(=O)O)[C@@H](O[C@H]7O[C@@H](CO)[C@@H](O)[C@@H](O)[C@@H]7O)[C@@H](O)[C@@H]6O[C@H]6O[C@@H](CO)[C@@H](O)[C@@H](O)[C@@H]6O)[C@@](C)(CO)[C@@H]5CC[C@]43C)[C@@H]2CC1(C)C` it is “active”. For `C[C@H]1O[C@@H](OC[C@H]2O[C@@H](O[C@H]3CC[C@]4(C)[C@H]5CCC6=C(CC[C@@]7(C(=O)O[C@@H]8O[C@H](CO)[C@@H](O)[C@H](O)[C@H]8O[C@@H]8O[C@H](CO)[C@@H](O)[C@H](O)[C@H]8O)CCC(C)(C)C[C@@H]67)[C@]5(C)CC[C@H]4C3(C)C)[C@H](O)[C@@H](O)[C@@H]2O)[C@H](O)[C@@H](O)[C@@H]1O` the value was “inactive”; for `C[C@@H]1O[C@@H](O[C@H]2[C@H](O[C@H]3[C@H](O)[C@@H](O[C@@H]4O[C@H](CO)[C@@H](O[C@@H]5O[C@H](CO)[C@H](O)[C@H]5O)[C@H](O)[C@H]4O)[C@H](O[C@H]4CC[C@]5(C)[C@H]6CC[C@]78OC[C@@]9(CCC(C)(C)C[C@@H]97)[C@H](O)C[C@@]8(C)[C@]6(C)CC[C@H]5C4(C)C)O[C@@H]3C(=O)O)O[C@H](CO)[C@H](O)[C@@H]2O)[C@H](O)[C@H](O)[C@H]1O`, “inactive”; for `CO[C@H]1C[C@H](O[C@H]2[C@H](C)O[C@@H](O[C@@H]3/C(C)=C/C[C@@H]4C[C@@H](C[C@]5(C=C[C@H](C)[C@@H](C6CCCCC6)O5)O4)OC(=O)[C@@H]4C=C(C)[C@@H](O)[C@H]5OC/C(=C\C=C\[C@@H]3C)[C@]54O)C[C@@H]2OC)O[C@@H](C)[C@@H]1O`, “inactive”. The entry for `CC(=O)O[C@H]1CC(C)(C)C[C@H]2[C@]13CO[C@@]21CC[C@H]2[C@@]4(C)CC[C@H](O[C@@H]5OC[C@H](O[C@@H]6O[C@H](CO)[C@@H](O)[C@H](O)[C@H]6O[C@@H]6OC[C@@H](O[C@@H]7O[C@H](CO)[C@@H](O)[C@H](O)[C@H]7O)[C@H](O)[C@H]6O)[C@H](O)[C@H]5O[C@@H]5O[C@H](CO)[C@@H](O)[C@H](O)[C@H]5O)[C@@](C)(CO)[C@@H]4CC[C@@]2(C)[C@]1(C)C[C@H]3O` is “active”. Consider `Cc1cc2nc3ccc(N(C)C)cc3[s+]c2cc1N.[Cl-]`, for which the cytotoxicity call was “active”. For `C[C@@H]1CN([C@H](C)CO)C(=O)c2ccccc2-c2ccccc2CO[C@@H]1CN(C)Cc1ccccc1C(F)(F)F` the value was “inactive”; for `CC(=O)N[C@H]1[C@H](Oc2nc3cc(C)ccc3o2)O[C@H](CO)[C@@H](O)[C@@H]1O`, “inactive”. For `C[C@H](CO)N1C[C@H](C)[C@@H](CN(C)Cc2ccc(Cl)c(Cl)c2)Oc2ccc(NC(=O)Nc3ccc(C(F)(F)F)cc3)cc2CC1=O` the value was “active”; for `O=C1OC2(c3ccccc31)c1cc(I)c(O)c(I)c1Oc1c2cc(I)c(O)c1I`, “active”.

As to `COc1ccccc1C#Cc1ccc2c(c1)O[C@H](CN(C)Cc1cccnc1)[C@H](C)CN([C@@H](C)CO)S2(=O)=O`, the cytotoxicity call was “inactive”.
